# Measured values published in paper PMC7862700, “An all-to-all approach to the identification of sequence-specific readers for epigenetic DNA modifications on cytosine”.
# What was measured:
# Assay in all cases: DAPPL (digital affinity profiling via proximity ligation, sequencing); 10 mM Tris-HCl pH 7.5, 50 mM NaCl, 1 mM DTT, 4% glycerol, room temperature, 30 min; GST-TFs on glutathione beads, 16-mer random dsDNA library, 0.1% formaldehyde crosslink after washing; high values mean tight binding
# Conditions in all cases: protein: recombinant; tags: N-terminal GST; dsDNA, one strand shown
# [1] = molecular target: T1, ELK1 (Homo sapiens, UniProt P19419 1-428)
# T1 sequence: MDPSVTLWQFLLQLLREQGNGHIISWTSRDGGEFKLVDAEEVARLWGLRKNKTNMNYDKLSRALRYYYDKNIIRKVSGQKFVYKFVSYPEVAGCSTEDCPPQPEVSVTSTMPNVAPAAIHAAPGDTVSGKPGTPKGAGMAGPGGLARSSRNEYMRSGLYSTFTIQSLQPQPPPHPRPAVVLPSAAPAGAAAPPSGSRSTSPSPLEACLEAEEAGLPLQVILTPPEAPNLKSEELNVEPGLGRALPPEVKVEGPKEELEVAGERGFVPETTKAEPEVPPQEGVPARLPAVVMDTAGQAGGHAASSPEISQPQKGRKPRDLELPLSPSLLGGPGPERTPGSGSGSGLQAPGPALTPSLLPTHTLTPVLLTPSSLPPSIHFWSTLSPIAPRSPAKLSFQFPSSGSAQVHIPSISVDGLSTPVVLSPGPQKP
# Procedure, shortened: (§1)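 Sequencing on an Illumina NextSeq500 followed washing, crosslinking with 0.1% formaldehyde, proximity ligation (BsaI/T4 ligase, 1 h, 37 °C) and PCR amplification of pools that had been incubated for 30 min at room temperature with 200 nmole of a random double-stranded 16-mer DNA library in Tris/NaCl/DTT/glycerol buffer. Each pool held DNA-barcoded human transcription factors, expressed in yeast as GST fusions and captured on glutathione beads, plus a tag-only sample. Binding signal is a hexamer's read frequency for a factor divided by its frequency in the tag-only sample.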
# [2] = molecular target: T2, GABPA (Homo sapiens, UniProt Q06546 1-454)
# T2 sequence: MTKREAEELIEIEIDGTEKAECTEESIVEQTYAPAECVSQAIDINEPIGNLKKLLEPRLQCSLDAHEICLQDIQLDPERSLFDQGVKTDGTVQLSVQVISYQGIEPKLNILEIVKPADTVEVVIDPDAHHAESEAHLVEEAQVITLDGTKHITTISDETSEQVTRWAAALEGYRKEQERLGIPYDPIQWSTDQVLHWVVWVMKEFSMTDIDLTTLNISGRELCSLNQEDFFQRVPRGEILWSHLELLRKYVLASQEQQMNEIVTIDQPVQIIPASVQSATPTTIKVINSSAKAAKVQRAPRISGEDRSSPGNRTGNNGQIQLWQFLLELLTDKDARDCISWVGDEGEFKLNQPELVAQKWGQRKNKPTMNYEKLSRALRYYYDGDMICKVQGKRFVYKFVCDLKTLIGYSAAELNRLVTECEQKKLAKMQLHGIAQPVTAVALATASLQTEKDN
# Procedure, shortened: as §1
# [3] = molecular target: T3, ERG (Homo sapiens, UniProt P11308 1-479)
# T3 sequence: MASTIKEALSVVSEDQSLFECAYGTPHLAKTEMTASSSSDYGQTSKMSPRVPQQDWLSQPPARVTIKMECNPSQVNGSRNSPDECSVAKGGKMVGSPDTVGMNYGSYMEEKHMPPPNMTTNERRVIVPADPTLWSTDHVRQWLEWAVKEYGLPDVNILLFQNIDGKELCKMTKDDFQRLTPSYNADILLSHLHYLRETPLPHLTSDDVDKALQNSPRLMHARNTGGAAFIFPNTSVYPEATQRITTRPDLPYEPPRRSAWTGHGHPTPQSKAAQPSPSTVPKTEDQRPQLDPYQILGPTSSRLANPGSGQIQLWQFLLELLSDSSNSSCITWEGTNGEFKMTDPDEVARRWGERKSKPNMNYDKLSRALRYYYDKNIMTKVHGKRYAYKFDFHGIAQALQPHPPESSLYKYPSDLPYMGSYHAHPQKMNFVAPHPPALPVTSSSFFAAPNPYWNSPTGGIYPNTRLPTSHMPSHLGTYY
# Procedure, shortened: as §1
# [4] = molecular target: ELF1 (Homo sapiens, UniProt P32519 1-619)
# Procedure, shortened: as §1
# [5] = molecular target: SPIB (Homo sapiens, UniProt Q01892 1-262)
# Procedure, shortened: as §1
# [6] = molecular target: T4, FEV (Homo sapiens, UniProt Q99581 1-238)
# T4 sequence: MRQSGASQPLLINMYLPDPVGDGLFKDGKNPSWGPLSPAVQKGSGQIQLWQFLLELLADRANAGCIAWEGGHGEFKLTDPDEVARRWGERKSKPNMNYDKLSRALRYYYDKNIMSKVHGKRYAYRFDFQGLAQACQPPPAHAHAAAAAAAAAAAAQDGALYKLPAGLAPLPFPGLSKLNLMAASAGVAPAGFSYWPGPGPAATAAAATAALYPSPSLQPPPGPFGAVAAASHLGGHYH
# Procedure, shortened: as §1
# [7] = molecular target: ETV5 (Homo sapiens, UniProt P41161 1-510)
# Procedure, shortened: as §1
# [8] = molecular target: ELF4 (Homo sapiens, UniProt Q99607 1-663)
# Procedure, shortened: as §1
# [9] = molecular target: T5, ETV2 (Homo sapiens, UniProt O00321 1-342)
# T5 sequence: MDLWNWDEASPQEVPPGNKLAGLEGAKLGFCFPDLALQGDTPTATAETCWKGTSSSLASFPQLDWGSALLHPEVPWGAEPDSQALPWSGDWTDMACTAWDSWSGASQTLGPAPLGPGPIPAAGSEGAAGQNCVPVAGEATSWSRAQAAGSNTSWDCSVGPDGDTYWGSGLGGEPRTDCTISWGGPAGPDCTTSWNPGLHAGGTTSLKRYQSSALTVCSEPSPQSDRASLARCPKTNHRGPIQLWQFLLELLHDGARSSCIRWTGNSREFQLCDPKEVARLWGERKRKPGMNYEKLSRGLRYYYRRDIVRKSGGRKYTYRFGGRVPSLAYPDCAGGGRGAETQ
# Procedure, shortened: as §1
# [10] = molecular target: T6, ELF3 (Homo sapiens, UniProt P78545 1-371)
# T6 sequence: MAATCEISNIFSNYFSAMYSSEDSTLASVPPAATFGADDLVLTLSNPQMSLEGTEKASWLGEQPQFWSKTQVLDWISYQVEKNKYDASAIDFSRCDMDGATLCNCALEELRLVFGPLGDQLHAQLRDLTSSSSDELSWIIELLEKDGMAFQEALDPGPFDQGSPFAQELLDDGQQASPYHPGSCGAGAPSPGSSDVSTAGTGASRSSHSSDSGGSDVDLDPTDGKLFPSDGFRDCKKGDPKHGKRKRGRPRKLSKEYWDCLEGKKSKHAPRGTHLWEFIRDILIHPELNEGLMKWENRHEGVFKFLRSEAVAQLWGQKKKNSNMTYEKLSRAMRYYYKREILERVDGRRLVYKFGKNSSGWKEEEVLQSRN
# Procedure, shortened: as §1
# [11] = molecular target: T7, ERF (Homo sapiens, UniProt P50548 1-548)
# T7 sequence: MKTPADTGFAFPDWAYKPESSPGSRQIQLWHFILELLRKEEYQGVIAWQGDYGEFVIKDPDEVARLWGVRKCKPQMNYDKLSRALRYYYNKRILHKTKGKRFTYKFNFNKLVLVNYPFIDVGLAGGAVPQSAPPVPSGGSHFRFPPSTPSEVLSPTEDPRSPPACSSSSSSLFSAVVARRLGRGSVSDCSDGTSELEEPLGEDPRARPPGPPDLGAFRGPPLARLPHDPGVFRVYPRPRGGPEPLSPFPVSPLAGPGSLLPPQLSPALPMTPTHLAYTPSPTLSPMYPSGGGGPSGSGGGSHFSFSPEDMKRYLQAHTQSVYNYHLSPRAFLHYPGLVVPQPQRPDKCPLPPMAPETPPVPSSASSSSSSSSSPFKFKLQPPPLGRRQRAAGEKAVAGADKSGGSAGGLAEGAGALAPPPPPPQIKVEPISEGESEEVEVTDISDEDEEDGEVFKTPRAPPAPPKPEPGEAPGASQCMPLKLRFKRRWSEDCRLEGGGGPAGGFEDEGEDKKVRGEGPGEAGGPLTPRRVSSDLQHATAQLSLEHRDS
# Procedure, shortened: as §1
# [12] = molecular target: T8, ETV3L (Homo sapiens, UniProt Q6ZN32 1-361)
# T8 sequence: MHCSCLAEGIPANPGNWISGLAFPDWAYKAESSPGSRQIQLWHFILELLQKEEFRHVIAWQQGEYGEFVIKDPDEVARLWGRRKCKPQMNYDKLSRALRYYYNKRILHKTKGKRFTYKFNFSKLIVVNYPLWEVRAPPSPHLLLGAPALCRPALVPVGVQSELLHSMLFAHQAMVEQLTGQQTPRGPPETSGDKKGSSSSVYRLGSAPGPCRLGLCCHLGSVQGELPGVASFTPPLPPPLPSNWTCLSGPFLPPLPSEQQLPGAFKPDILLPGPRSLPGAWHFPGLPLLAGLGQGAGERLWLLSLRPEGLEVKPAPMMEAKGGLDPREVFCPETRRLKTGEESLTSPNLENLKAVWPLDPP
# Procedure, shortened: as §1
# [13] = molecular target: T9, ETS2 (Homo sapiens, UniProt P15036 1-469)
# T9 sequence: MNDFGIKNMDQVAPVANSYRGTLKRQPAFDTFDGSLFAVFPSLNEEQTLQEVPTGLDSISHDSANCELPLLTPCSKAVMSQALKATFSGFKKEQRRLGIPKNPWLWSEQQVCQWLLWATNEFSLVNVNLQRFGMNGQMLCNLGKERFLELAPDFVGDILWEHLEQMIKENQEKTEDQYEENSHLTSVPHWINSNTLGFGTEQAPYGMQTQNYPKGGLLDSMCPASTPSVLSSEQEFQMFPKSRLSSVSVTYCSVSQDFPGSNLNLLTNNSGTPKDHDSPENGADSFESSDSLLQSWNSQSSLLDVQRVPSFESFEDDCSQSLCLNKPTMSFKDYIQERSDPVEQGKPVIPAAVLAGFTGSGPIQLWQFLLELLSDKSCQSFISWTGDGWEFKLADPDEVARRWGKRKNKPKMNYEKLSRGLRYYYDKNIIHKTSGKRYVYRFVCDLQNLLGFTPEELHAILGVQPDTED
# Procedure, shortened: as §1
# [14] = molecular target: T10, SPDEF (Homo sapiens, UniProt O95238 1-335)
# T10 sequence: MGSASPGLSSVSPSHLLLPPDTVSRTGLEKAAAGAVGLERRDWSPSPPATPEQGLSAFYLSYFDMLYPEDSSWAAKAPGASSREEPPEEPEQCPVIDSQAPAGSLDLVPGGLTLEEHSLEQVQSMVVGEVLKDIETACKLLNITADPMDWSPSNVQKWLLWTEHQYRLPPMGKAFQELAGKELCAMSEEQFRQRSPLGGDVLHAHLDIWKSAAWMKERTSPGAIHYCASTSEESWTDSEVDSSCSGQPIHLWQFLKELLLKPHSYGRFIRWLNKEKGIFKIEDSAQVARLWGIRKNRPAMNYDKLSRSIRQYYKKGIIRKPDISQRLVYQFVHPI
# Procedure, shortened: as §1
# [15] = molecular target: T11, ETV7 (Homo sapiens, UniProt Q9Y603 1-341)
# T11 sequence: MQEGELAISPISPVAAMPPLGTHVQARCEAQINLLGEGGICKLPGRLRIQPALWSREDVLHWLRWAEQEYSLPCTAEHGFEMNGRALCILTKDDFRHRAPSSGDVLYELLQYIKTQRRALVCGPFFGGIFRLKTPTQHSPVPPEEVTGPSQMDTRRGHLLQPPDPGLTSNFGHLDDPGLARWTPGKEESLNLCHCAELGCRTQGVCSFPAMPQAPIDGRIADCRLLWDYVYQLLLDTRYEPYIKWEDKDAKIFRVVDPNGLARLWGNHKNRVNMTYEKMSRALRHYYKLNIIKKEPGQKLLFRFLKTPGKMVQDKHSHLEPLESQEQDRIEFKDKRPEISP
# Procedure, shortened: as §1
# [16] = molecular target: T12, ETV3 (Homo sapiens, UniProt P41162-2 1-143)
# T12 sequence: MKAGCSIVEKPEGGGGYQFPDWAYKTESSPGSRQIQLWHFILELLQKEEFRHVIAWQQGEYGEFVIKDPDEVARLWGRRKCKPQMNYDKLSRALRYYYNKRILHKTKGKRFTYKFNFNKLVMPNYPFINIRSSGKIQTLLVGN
# Procedure, shortened: as §1
# [17] = molecular target: ETV6 (Homo sapiens, UniProt P41212 1-452)
# Procedure, shortened: as §1
# ELF1, sequence (P32519 whole entry): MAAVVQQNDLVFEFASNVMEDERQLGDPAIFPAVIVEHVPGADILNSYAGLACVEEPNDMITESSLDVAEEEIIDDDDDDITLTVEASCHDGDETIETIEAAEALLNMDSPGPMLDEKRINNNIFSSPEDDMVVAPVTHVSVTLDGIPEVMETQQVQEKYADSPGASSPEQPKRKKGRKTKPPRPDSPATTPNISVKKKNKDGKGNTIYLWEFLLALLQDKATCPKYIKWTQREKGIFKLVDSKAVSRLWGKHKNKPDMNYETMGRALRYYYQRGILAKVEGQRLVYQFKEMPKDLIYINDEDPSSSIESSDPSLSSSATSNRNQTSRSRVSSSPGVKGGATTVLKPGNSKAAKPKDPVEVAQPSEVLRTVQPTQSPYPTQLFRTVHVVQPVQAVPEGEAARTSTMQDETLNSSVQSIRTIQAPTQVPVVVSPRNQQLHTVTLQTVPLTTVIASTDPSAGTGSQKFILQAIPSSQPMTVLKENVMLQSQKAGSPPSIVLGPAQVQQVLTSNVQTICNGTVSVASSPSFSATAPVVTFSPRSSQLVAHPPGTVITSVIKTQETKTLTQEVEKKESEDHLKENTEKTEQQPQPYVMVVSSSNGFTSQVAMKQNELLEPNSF
# ETV5, sequence (P41161 whole entry): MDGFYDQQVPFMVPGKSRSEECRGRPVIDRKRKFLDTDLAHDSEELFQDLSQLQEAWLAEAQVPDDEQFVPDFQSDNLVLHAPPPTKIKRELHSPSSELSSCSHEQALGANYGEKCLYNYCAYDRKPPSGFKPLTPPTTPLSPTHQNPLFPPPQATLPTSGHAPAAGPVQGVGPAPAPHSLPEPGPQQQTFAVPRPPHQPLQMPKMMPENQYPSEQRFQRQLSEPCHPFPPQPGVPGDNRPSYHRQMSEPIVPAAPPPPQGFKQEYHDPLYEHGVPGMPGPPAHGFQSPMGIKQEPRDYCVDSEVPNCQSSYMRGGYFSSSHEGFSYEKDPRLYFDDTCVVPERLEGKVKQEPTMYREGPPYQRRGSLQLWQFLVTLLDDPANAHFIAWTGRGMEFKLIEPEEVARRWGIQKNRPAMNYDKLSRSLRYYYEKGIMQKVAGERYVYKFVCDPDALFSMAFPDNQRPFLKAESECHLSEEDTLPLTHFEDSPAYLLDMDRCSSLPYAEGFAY
# ETV6, sequence (P41212 whole entry): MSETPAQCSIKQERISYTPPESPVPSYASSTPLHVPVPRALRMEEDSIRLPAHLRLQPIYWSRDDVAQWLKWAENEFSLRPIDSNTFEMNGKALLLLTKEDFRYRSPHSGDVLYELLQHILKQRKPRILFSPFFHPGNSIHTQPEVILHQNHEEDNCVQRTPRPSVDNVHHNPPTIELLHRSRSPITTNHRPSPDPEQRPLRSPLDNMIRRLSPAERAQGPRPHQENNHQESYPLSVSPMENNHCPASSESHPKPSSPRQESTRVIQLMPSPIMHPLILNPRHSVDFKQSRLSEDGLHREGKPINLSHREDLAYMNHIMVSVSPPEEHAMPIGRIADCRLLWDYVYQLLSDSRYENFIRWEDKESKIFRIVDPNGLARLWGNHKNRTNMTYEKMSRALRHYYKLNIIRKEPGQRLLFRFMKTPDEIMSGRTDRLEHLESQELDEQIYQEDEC
# SPIB, sequence (Q01892 whole entry): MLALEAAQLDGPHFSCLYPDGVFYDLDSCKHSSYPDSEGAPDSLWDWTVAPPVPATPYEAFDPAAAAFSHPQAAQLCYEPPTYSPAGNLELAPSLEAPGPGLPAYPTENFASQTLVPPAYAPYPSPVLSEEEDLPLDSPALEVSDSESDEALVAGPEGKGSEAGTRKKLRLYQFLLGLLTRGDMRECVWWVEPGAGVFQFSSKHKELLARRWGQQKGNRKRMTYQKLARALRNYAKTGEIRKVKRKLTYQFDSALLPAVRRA
# ELF4, sequence (Q99607 whole entry): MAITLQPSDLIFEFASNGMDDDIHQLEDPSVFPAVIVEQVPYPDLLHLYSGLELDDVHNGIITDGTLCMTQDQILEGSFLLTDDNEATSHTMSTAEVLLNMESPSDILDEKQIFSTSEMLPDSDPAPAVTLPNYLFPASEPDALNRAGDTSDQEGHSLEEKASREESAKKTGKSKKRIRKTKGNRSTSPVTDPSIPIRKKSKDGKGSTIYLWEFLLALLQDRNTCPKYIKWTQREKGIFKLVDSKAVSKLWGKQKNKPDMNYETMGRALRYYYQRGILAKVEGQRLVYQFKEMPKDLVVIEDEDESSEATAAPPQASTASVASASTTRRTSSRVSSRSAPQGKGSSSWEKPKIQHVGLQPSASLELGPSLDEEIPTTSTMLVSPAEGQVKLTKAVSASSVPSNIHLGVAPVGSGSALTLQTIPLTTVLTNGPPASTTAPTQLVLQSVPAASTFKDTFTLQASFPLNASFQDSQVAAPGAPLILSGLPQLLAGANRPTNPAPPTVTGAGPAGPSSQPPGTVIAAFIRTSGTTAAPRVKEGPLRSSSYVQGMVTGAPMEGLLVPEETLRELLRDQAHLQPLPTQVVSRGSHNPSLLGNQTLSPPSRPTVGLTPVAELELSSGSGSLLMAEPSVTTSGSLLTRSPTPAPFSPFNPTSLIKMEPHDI
sequence,measurement,setting,value
CCGCAG,binding signal,[1],"1.09 fold enrichment (6-mer frequency, TF over GST control)"
same,binding signal,[2],"1.13 fold enrichment (6-mer frequency, TF over GST control)"
same,binding signal,[3],"1.06 fold enrichment (6-mer frequency, TF over GST control)"
same,binding signal,[4],"1.01 fold enrichment (6-mer frequency, TF over GST control)"
same,binding signal,[5],"1.21 fold enrichment (6-mer frequency, TF over GST control)"
same,binding signal,[6],"1.08 fold enrichment (6-mer frequency, TF over GST control)"
same,binding signal,[7],"1.12 fold enrichment (6-mer frequency, TF over GST control)"
same,binding signal,[8],"1.07 fold enrichment (6-mer frequency, TF over GST control)"
same,binding signal,[9],"1.22 fold enrichment (6-mer frequency, TF over GST control)"
same,binding signal,[10],"1.19 fold enrichment (6-mer frequency, TF over GST control)"
same,binding signal,[11],"1.12 fold enrichment (6-mer frequency, TF over GST control)"
same,binding signal,[12],"1.02 fold enrichment (6-mer frequency, TF over GST control)"
same,binding signal,[13],"1.06 fold enrichment (6-mer frequency, TF over GST control)"
same,binding signal,[14],"1.07 fold enrichment (6-mer frequency, TF over GST control)"
same,binding signal,[15],"1.12 fold enrichment (6-mer frequency, TF over GST control)"
same,binding signal,[16],"1.07 fold enrichment (6-mer frequency, TF over GST control)"
same,binding signal,[17],"1 fold enrichment (6-mer frequency, TF over GST control)"
